Laboratory results reported in PubChem BioAssay.

Test: S. cerevisiae RM11-1a growth modifiers, primary screen, strain RM11-1a, OD600, basal, 24 h (AID 1177);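 further: cultures grown under basal conditions with no added stressor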
Settings: OD600, 24 h, higher = more signal, called active from +8 up or from −8 down
Further: test concentration not given here.

z-score, inactive:
C=C(CCCC)C(=O)CC[C@@H](OC(=O)c1ccccc1-c1ccccc1C(=O)O)c1ccc(OCCO)cc1 -0.585
O=C(CS)NCCCCCCNC(=O)[C@@H]1C[C@@H]2C(=O)N[C@@H](Cc3ccccc3)C(=O)N2[C@@H]1c1cccc(OCCO)c1 0.0598
CC(C)C(O)C1C=CC2C(=O)N(c3ccccc3)C(=O)C2N1Nc1ccc([N+](=O)[O-])cc1 (stereo not given) -0.0749
CC(C)N1C(=O)[C@@]2(Cc3ccccc31)c1ccccc1C(=O)N(Cc1ccccc1Cl)[C@H]2c1ccc(CO)cc1 -1.6
C=CCC(OC(C)=O)[C@@H]1[C@@H](N(Cc2cc3ccccc3o2)C(=O)c2cccc3ccccc23)c2cc(OCCCO)ccc2N1C(=O)c1ccc(-c2ccccc2)cc1 (stereo not given in full) -0.208
C=CCC(OC(C)=O)[C@@H]1[C@@H](N(Cc2ccc(-c3ccccc3)cc2)C(=O)Cc2ccc(OC)cc2)c2cc(OCCCO)ccc2N1C(=O)Cc1ccc2ccccc2c1 (stereo not given in full) -0.726
Cc1ccc(S[C@]2(C(=O)O)CC(=O)N(C(C)C)[C@@H]2c2ccc(CO)cc2I)cc1 -2.76
O=C1O[C@@H](c2ccccc2)[C@@H](c2ccccc2)N2[C@@H](c3ccccc3OCCO)[C@]3(C(=O)Nc4ccc(C#CC5=CCCCC5)cc43)[C@@H](C(=O)N3CCCCCCC3)[C@H]12 1.19
O=C1OCCC/C=C\[C@H]2OC34C=CCN(Cc5ccccc5)C(=O)[C@H]3N(CCCO)C(=O)[C@@H]4C12 (stereo not given in full) 1.29
COC(=O)[C@@]1(Cc2ccc(OC)cc2)[C@H]2c3cc(C(=O)N(C)C)n(Cc4ccc(S(C)(=O)=O)cc4)c3C[C@H]2CN1C(=O)c1ccccc1 -2.36
CC(C)C[C@@H]1NC(=O)[C@H](C(C)C)NC(=O)[C@@]23C(=O)N[C@@H](Cc4ccccc4)C2[C@H](C)[C@@]2(C)O[C@H]2C3/C=C/CC/C=C/CNC1=O (stereo not given in full) 0.388
COCCOC(=O)N1C(=O)[C@@]2(c3ccccc31)[C@H](c1ccc(O)cc1)N1[C@H](c3ccccc3)[C@H](c3ccccc3)OC(=O)[C@H]1[C@@H]2C(=O)Nc1nc2ccccc2s1 0.941
CC(C)OC(=O)C=C1C[C@@H](c2ccccn2)O[C@@H](c2ccccn2)O1 -0.391
COC(=O)[C@@]1(Cc2ccc(F)cc2)[C@H]2c3cc(C(=O)N(C)C)n(Cc4ccc(Cl)c(C(F)(F)F)c4)c3C[C@H]2CN1C(=O)c1ccccc1 -0.285
CC(C)(C)OC(=O)CC[C@]1(C(=O)N2CCOCC2)N=C(c2ccc(OCCCO)cc2)O[C@H]1c1ccccc1N=[N+]=[N-] 0.207
C=C(C(=O)CC[C@@H](OC(=O)c1cccnc1)c1ccccc1OCCO)C(C)C -0.337
NCCCCCCNC(=O)[C@@H]1C[C@@H]2C(=O)NCC(=O)N2[C@@H]1c1ccc(O)cc1 0.681
CCCCCCc1nc(-c2cc(C)c(OC)c(C)c2)cc2c1[Si](C(C)C)(C(C)C)OC2 -0.493
C=CCOC(=O)[C@@H]1[C@H]2C(=O)O[C@H](c3ccccc3)[C@H](c3ccccc3)N2[C@H](c2ccc(OCCOC(=O)[C@H]3C[C@H]4C(=O)N5CCC[C@H]5C(=O)N4[C@H]3c3ccc(O)cc3)cc2)[C@@]12C(=O)Nc1ccc(I)cc12 1.27
O=C(N1CCCCC1)[C@]1(Cc2ccccc2)N=C(c2ccc(OCCCO)cc2)O[C@@H]1c1ccccc1 1.02
CCOC(=O)[C@H]1C/C=C/C[C@H](C(=O)OCC)C(=O)O[C@H]2[C@@H](OC)O[C@H](CO)[C@@H](OC(=O)c3c(OC)cccc3OC)[C@@H]2OC1=O 0.996
C=C(CCCC)/C(=C/C[C@H](OC(=O)c1ccncc1)c1ccccc1OCCO)c1cnc2ccccc2c1 -0.254
CCN(CC)c1ccc(N2CC=CC34O[C@@H]5C=CCCOC(=O)C5[C@H]3C(=O)N(CCCCCCO)[C@@H]4C2=O)cc1 (stereo not given in full) -1.31
COC(=O)[C@@]1(Cc2ccc(OC)cc2)[C@H]2c3cc(C(=O)N4CCCC4)n(CCN4CNCC4=O)c3C[C@H]2CN1C(=O)c1ccccc1 1.22
CCC(CC)C(O)C1C=CC2C(=O)NC(=O)C2N1Nc1ccccn1 (stereo not given) 0.469
O=C(CS)NCCCCCCNC(=O)[C@@H]1C[C@@H]2C(=O)NCC(=O)N2[C@@H]1c1cccc(OCCO)c1 0.752

Test: E. coli acrAB mutant growth effects, primary screen, E. coli filamentation inducers, strain DRC39, OD650, 24 h (AID 1178);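 further: growth measured as culture turbidity by optical density at 650 nm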
Settings: higher = more signal, called active from +8 up or from −8 down

z-score, inactive:
COCC(=C=CC[C@@H](O)c1cccc(OCCO)c1)C[C@@H](O)c1ccccn1 0.947
C[C@@]1([C@@H](NC(=O)c2ccc(-c3ccccc3)cc2)c2ccc(Cl)cc2)C[C@H]1C1CCCCC1 -0.325
CCc1cccc(NC(=O)O[C@H]2[C@H](OC(=O)Nc3ccccc3-c3ccccc3)[C@@H](OC(=O)Nc3ccccc3-c3ccccc3)[C@@H](OC)O[C@@H]2CO)c1 -1.04
C=C[C@H](CO[Si](CC)(CC)CC)N(Cc1ccc(OC(C)=O)c(OC)c1)S(=O)(=O)c1ccc(Br)cc1 0.93
C[C@H]1NC(=O)[C@@]23C(=O)N[C@@H](Cc4ccccc4)C2[C@H](C)[C@@]2(C)O[C@H]2C3/C=C/C/C=C\CNC(=O)[C@@H]2CCCN2C1=O (stereo not given in full) 0.901
CCS[C@H]1[C@@H](C(=O)O)[C@H](c2ccc(C)cc2)N(S(=O)(=O)c2ccc(C)cc2)[C@@H]1CC -0.419
COCCOC(=O)N1C(=O)[C@@]2(c3ccccc31)[C@H](C(=O)N1CCc3cc(OC)c(OC)cc3C1)[C@H]1C(=O)O[C@H](c3ccccc3)[C@H](c3ccccc3)N1[C@@H]2c1ccc(OCCO)cc1 -0.259
[N-]=[N+]=Nc1ccccc1[C@H]1OC(c2ccc(OCCCO)cc2)=N[C@@]1(CCS(=O)(=O)c1ccccc1)C(=O)NCC(O)CO (stereo not given in full) -0.117
[N-]=[N+]=NCc1ccccc1[C@@H]1OC(c2ccc(OCCCO)cc2)=N[C@]1(Cc1ccccc1)C(N)=O 0.671
C=C(CCCC)C(=O)CC[C@@H](OC(=O)c1ccccc1-c1ccccc1C(=O)O)c1ccc(OCCO)cc1 -0.0062
O=C(CS)NCCCCCCNC(=O)[C@@H]1C[C@@H]2C(=O)N[C@@H](Cc3ccccc3)C(=O)N2[C@@H]1c1cccc(OCCO)c1 0.051
CC(C)C(O)C1C=CC2C(=O)N(c3ccccc3)C(=O)C2N1Nc1ccc([N+](=O)[O-])cc1 (stereo not given) -0.912
CC(C)N1C(=O)[C@@]2(Cc3ccccc31)c1ccccc1C(=O)N(Cc1ccccc1Cl)[C@H]2c1ccc(CO)cc1 0.344
C=CCC(OC(C)=O)[C@@H]1[C@@H](N(Cc2cc3ccccc3o2)C(=O)c2cccc3ccccc23)c2cc(OCCCO)ccc2N1C(=O)c1ccc(-c2ccccc2)cc1 (stereo not given in full) 0.75
C=CCC(OC(C)=O)[C@@H]1[C@@H](N(Cc2ccc(-c3ccccc3)cc2)C(=O)Cc2ccc(OC)cc2)c2cc(OCCCO)ccc2N1C(=O)Cc1ccc2ccccc2c1 (stereo not given in full) -0.39
Cc1ccc(S[C@]2(C(=O)O)CC(=O)N(C(C)C)[C@@H]2c2ccc(CO)cc2I)cc1 0.818
O=C1O[C@@H](c2ccccc2)[C@@H](c2ccccc2)N2[C@@H](c3ccccc3OCCO)[C@]3(C(=O)Nc4ccc(C#CC5=CCCCC5)cc43)[C@@H](C(=O)N3CCCCCCC3)[C@H]12 -0.994
O=C1OCCC/C=C\[C@H]2OC34C=CCN(Cc5ccccc5)C(=O)[C@H]3N(CCCO)C(=O)[C@@H]4C12 (stereo not given in full) 0.625
COC(=O)[C@@]1(Cc2ccc(OC)cc2)[C@H]2c3cc(C(=O)N(C)C)n(Cc4ccc(S(C)(=O)=O)cc4)c3C[C@H]2CN1C(=O)c1ccccc1 0.366
CC(C)C[C@@H]1NC(=O)[C@H](C(C)C)NC(=O)[C@@]23C(=O)N[C@@H](Cc4ccccc4)C2[C@H](C)[C@@]2(C)O[C@H]2C3/C=C/CC/C=C/CNC1=O (stereo not given in full) 1.04
COCCOC(=O)N1C(=O)[C@@]2(c3ccccc31)[C@H](c1ccc(O)cc1)N1[C@H](c3ccccc3)[C@H](c3ccccc3)OC(=O)[C@H]1[C@@H]2C(=O)Nc1nc2ccccc2s1 0.411
CC(C)OC(=O)C=C1C[C@@H](c2ccccn2)O[C@@H](c2ccccn2)O1 -0.471
COC(=O)[C@@]1(Cc2ccc(F)cc2)[C@H]2c3cc(C(=O)N(C)C)n(Cc4ccc(Cl)c(C(F)(F)F)c4)c3C[C@H]2CN1C(=O)c1ccccc1 -1.2
CC(C)(C)OC(=O)CC[C@]1(C(=O)N2CCOCC2)N=C(c2ccc(OCCCO)cc2)O[C@H]1c1ccccc1N=[N+]=[N-] 0.453
C=C(C(=O)CC[C@@H](OC(=O)c1cccnc1)c1ccccc1OCCO)C(C)C 0.335
NCCCCCCNC(=O)[C@@H]1C[C@@H]2C(=O)NCC(=O)N2[C@@H]1c1ccc(O)cc1 -0.0366
CCCCCCc1nc(-c2cc(C)c(OC)c(C)c2)cc2c1[Si](C(C)C)(C(C)C)OC2 0.615
C=CCOC(=O)[C@@H]1[C@H]2C(=O)O[C@H](c3ccccc3)[C@H](c3ccccc3)N2[C@H](c2ccc(OCCOC(=O)[C@H]3C[C@H]4C(=O)N5CCC[C@H]5C(=O)N4[C@H]3c3ccc(O)cc3)cc2)[C@@]12C(=O)Nc1ccc(I)cc12 0.0092
O=C(N1CCCCC1)[C@]1(Cc2ccccc2)N=C(c2ccc(OCCCO)cc2)O[C@@H]1c1ccccc1 0.137
